CYP2C19 inh – human CYP2C19 inhibition; P33261; CYP2C19 Supersomes, luciferin-H EGE luminescence, 30 min; inhibition, % at 5 µM; hit rate 21% among 96,000; AID 778;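 active means CYP2C19 inhibition above a set limit at 5 µM in the primary screen, cut at about 50% in these data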
Target sequence (P33261 whole entry, looked up): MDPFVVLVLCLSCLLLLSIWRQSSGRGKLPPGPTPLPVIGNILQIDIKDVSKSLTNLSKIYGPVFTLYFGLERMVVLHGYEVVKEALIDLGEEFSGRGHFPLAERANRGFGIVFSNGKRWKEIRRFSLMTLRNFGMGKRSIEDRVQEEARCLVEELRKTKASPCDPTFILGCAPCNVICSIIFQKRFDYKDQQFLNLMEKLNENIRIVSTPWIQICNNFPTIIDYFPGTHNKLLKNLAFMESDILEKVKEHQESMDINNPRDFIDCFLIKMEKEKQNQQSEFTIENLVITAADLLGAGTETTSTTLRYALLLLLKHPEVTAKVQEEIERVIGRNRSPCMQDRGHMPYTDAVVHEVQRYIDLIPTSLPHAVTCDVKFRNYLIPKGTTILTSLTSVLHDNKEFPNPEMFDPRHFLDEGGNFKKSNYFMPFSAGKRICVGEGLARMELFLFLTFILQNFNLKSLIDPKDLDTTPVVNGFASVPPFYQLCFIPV
CYP2C9 inhib – blocks human cytochrome P450 2C9; P11712; CYP2C9 Supersomes, luciferin-H conversion, luminescence; inhibition, % at 5 µM; hit rate 20% among 96,000; AID 777;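 active means blocking of liver enzyme CYP2C9 beyond about 50% at 5 µM, limit read from the data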
CYP2C19 act – cytochrome P450 2C19 (human) activation; activation factor at 5 µM; 96,000 tested, under 10 active; recombinant CYP2C19, luciferin-H EGE luminescence; hits give high values; 0 = fully inhibited enzyme, 1 = untreated enzyme;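 active means activation factor of at least 2 at 5 µM in the primary screen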
sEH activator – activators of human soluble epoxide hydrolase; P34913; purified human sEH enzymatic activity, activator screen; activation, % at 2 µM; hit rate 0.04% among 91,000; in the data active means activation above about 37%
CYP2C9 activ – CYP2C9 (human) activation; P11712; recombinant CYP2C9, luciferin-H conversion, luminescence; hits give high values; factor 1 = untreated enzyme, 0 = blocked; activation factor at 5 µM; hit rate 1.4% among 96,000; AID 1024;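 active means activation factor of 2 or more for CYP2C9 at a 5 µM dose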
sEH inhibitor – blocks human soluble epoxide hydrolase activity; P34913; recombinant human sEH enzymatic activity assay; inhibition, % at 2 µM; hit rate 0.34% among 91,000; in the data active means inhibition above about 80%
Large screens that a line does not name were inactive. Sampled rows, rich in hits. Any-hit rate of the full collection: about 27%.

O=C(CNS(=O)(=O)c1ccccc1Br)OCC(=O)N1CCc2ccccc21	none
C=CCNC(=O)c1ccccc1NS(=O)(=O)c1ccccc1	CYP2C19 inh 68, CYP2C9 activ 2.3
Cc1ccc(S(=O)(=O)Nc2cccc3ncccc23)s1	CYP2C9 activ 2.5
O=C(NCc1cccnc1)/C(=C/c1ccc(-c2ccc(Cl)cc2)o1)S(=O)(=O)c1ccccc1	CYP2C19 inh 67
CC(C)CCn1c(=O)c2ccccc2n2c(CN3C(=O)NC4(CCC(C)CC4)C3=O)nnc12 (stereo unspecified)	none
COc1ccc(N(CC(=O)NC2CCCCC2)S(=O)(=O)c2cccnc2)cc1	CYP2C19 inh 53, CYP2C9 inhib 65
c1csc(CNc2nc3ccccc3n2CCN2CCOCC2)c1	CYP2C9 inhib 50.7
CCc1c(C(=O)O)[nH]c2ccc(Br)cc12	none
O=c1c2ccccc2nc(SCc2cccc(F)c2)n1Cc1ccco1	CYP2C9 inhib 69.4
O=C(CSc1nnc(CNc2ccc(F)cc2)o1)N1CCN(C(=O)c2ccco2)CC1	none (no result: sEH activator, sEH inhibitor)
CC(C)(C)C(=O)Nc1ccc(C(=O)Nc2cccnc2)cc1	none
CCSc1nc2ccccc2n1CC(N)=O	none (no result: CYP2C19 inh, CYP2C9 inhib, CYP2C19 act, CYP2C9 activ)
Cc1ccc(-c2nnc(N3CCCCC3)c3ccccc23)cc1S(=O)(=O)NCC1CCCO1 (stereo unspecified)	none
NC(=O)CSc1nnc(-c2cc(-c3cccs3)nc3ccccc23)o1	none
COc1ccccc1C(=O)NCCC(=O)N1CC(=O)Nc2ccccc21	CYP2C9 activ 2
Cn1c(CN2CCN(c3ccc(Cl)cc3)CC2)nc2ccccc21	CYP2C19 inh 64
Cn1c(=O)c2cc(S(=O)(=O)NCCC(=O)NCC3CCCO3)ccc2n(C)c1=O (stereo unspecified)	none
Cc1ccc(S(=O)(=O)N2CCCCC2C(=O)N2CCN(c3ccccc3F)CC2)cc1 (stereo unspecified)	CYP2C9 activ 2.2
O=C(O)CP(=O)(c1ccccc1)c1ccccc1	none (no result: sEH activator, sEH inhibitor)
CN1CCc2nc(SCc3ccc(C(C)(C)C)cc3)c(C#N)cc2C1	none
COc1ccc(S(=O)(=O)Nc2ccc(F)c(Cl)c2)cc1OC	CYP2C19 inh 100, CYP2C9 inhib 56 (no result: sEH activator, sEH inhibitor)
CCCNc1cc(C)oc(=O)c1C(=O)CCC	CYP2C9 activ 2
CC1=C(C(=O)OC(C)C)C(c2ccsc2)NC(=O)N1C (stereo unspecified)	none (no result: CYP2C19 inh, CYP2C9 inhib, CYP2C19 act, CYP2C9 activ)
CC(C)NS(=O)(=O)c1ccc(OCC(=O)NCc2ccccc2)cc1	CYP2C9 inhib 60.9
CN1CCN(C(=O)CN2C(=O)CC(C)(C)S(=O)(=O)c3ccccc32)CC1	none
COc1ccc(OC)c(-n2c(N)c(C(=O)NCC3CCCO3)c3nc4ccccc4nc32)c1 (stereo unspecified)	none
CCCn1c(CNC(=O)c2ccccc2)nc2ccccc21	CYP2C19 inh 61
COC(=O)c1sccc1-n1cccc1C(=O)NCc1ccccc1	none
COc1cc(CN(C)Cc2ccccc2)cc(OC)c1O	CYP2C19 inh 65
O=C(CN1CCOCC1)NCC12CC3CC(CC(C3)C1)C2	none (no result: sEH activator, sEH inhibitor)
CCOC(=O)N1CCC(NC(=O)C(NC(=O)C2CCCCC2)C(C)C)CC1 (stereo unspecified)	none (no result: sEH activator, sEH inhibitor)
Cc1ccccc1NC(=O)CN1C(=O)S/C(=C\c2cccn2-c2cccc(C(=O)O)c2)C1=O	CYP2C9 inhib 75
COc1cc(-c2nn3c(-c4cccnc4)nnc3s2)cc(OC)c1OC	CYP2C19 inh 66
c1ccc(Nc2ncnc3sc4c(c23)CCC4)cc1	CYP2C19 inh 76
Cc1ccc(SCCC(=O)NCc2ccco2)cc1	CYP2C9 inhib 69
CCOC(=O)C1=C(CSc2nc(CC)c(C)cc2C#N)OC(N)=C(C#N)C1c1ccccc1 (stereo unspecified)	CYP2C9 inhib 68
COC(=O)C1=C(C)N=C2SC(C#N)=C(N)N2C1c1cccc(OC)c1 (stereo unspecified)	CYP2C19 inh 96.0, CYP2C9 inhib 91.7
O=C(NCC(=O)N(CCc1ccccc1)C(C(=O)NC1CCCC1)c1cccnc1)c1ccco1 (stereo unspecified)	CYP2C19 inh 53.7, CYP2C9 inhib 51.6
CCOc1cc(/C=N/NC(=O)CNc2ccc(C)cc2)ccc1OC(=O)c1ccccc1	none
O=C(CSc1nc2ccccc2[nH]1)Nc1cc(C(F)(F)F)ccc1N1CCOCC1	CYP2C19 inh 99.1, CYP2C9 inhib 99.2
CC(Oc1ccccc1)C(=O)OCC(=O)NC(=O)NCc1ccco1 (stereo unspecified)	CYP2C9 inhib 52 (no result: sEH activator, sEH inhibitor)
COc1ccccc1N(CN1CCCC1=O)C(=O)c1c(F)cccc1F	CYP2C9 inhib 76.2 (no result: sEH activator, sEH inhibitor)
CSc1ccc(CNc2cccc3ccccc23)cc1	CYP2C19 inh 98.4
CCOC(=O)CN(C(=O)CSc1nnc(CNc2ccc(F)cc2)n1C)c1ccccc1	none
CC(=O)SCC(C)C(=O)NCc1ccccc1 (stereo unspecified)	CYP2C19 inh 64
C=CCn1c(SCC(=O)Nc2nccs2)nnc1-c1ccco1	CYP2C19 inh 85
CC12CCC(c3c(C(=O)Nc4nccs4)nn(-c4ccccc4)c31)C2(C)C (stereo unspecified)	CYP2C9 inhib 74 (no result: sEH activator, sEH inhibitor)
CCc1nccn1S(=O)(=O)c1ccc(Br)cc1Br	CYP2C19 inh 92, CYP2C9 inhib 59 (no result: sEH activator, sEH inhibitor)
C/C=C/c1ccc(OCCCNC2CCCC2)c(OC)c1	none
COc1ccc(OCC(O)CNc2ccc(Br)cc2)cc1 (stereo unspecified)	CYP2C19 inh 97, CYP2C9 inhib 90
O=C(c1ccsc1)N1CCN(C(=O)c2cccs2)CC1	CYP2C19 inh 95, CYP2C9 inhib 67
CCOC(=O)C1CCCN(C/C(O)=C(\C#N)c2nc(-c3ccc(Cl)cc3)cs2)C1 (stereo unspecified)	CYP2C9 inhib 58
O=C(NCc1cn2ccsc2n1)c1cccs1	none
CCc1[nH]nc2c1C(c1ccsc1)C(C#N)=C(N)O2 (stereo unspecified)	none (no result: CYP2C19 inh, CYP2C9 inhib, CYP2C19 act, CYP2C9 activ)
O=C(c1cn(-c2ccccc2)nc1-c1cccs1)N1CCOCC1	none
O=C(NCCc1ccncc1)Nc1cccc(Cl)c1	CYP2C19 inh 98, CYP2C9 inhib 98
CCOC(=O)CN1C(=O)C2(OCCCO2)c2ccccc21	none
CCOC(=O)N1CCC(NC(=O)c2cn(-c3ccc(OC)cc3)c(=O)c3ccccc23)CC1	CYP2C19 inh 90.9, CYP2C9 inhib 90.5
CCOC(=O)CSc1nnc2n(C3CCCCC3)c(=O)c3c4c(sc3n12)CCCC4	CYP2C19 inh 54, CYP2C9 inhib 63 (no result: sEH activator, sEH inhibitor)
CCCCOCCCNC(=O)c1c(-c2ccccc2)noc1C	CYP2C19 inh 68
COCP(=O)(c1ccccc1)c1ccccc1	none
